The results in this text go back to the supplement of paper PMC11001985.

A number with no mark means an inactive call.

Sequence of UniProt Q13740 (Q13740 whole entry): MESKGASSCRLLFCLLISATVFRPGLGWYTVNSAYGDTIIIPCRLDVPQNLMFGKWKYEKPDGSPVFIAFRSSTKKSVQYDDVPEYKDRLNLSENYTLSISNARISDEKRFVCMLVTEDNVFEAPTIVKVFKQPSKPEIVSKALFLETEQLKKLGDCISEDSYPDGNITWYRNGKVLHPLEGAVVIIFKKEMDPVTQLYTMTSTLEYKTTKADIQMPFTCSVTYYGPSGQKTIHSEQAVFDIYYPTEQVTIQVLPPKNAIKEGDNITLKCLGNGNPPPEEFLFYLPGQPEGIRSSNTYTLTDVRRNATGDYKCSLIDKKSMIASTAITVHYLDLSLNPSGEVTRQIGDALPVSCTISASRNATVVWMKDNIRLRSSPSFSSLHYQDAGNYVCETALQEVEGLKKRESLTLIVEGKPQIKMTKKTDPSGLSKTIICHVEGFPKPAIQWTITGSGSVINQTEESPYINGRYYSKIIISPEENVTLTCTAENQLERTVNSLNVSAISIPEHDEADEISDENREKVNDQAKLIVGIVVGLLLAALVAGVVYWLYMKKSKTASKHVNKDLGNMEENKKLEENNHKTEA
Sequence of UniProt Q15125 (Q15125 whole entry): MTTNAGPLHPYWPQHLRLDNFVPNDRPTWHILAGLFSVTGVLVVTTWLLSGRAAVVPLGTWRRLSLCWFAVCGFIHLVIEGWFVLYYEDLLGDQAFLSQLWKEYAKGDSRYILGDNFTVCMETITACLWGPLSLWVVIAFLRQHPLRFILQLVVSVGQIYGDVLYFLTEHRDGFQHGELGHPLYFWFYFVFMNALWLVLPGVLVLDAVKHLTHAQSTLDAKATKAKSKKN
Sequence of UniProt O95573 (O95573 whole entry): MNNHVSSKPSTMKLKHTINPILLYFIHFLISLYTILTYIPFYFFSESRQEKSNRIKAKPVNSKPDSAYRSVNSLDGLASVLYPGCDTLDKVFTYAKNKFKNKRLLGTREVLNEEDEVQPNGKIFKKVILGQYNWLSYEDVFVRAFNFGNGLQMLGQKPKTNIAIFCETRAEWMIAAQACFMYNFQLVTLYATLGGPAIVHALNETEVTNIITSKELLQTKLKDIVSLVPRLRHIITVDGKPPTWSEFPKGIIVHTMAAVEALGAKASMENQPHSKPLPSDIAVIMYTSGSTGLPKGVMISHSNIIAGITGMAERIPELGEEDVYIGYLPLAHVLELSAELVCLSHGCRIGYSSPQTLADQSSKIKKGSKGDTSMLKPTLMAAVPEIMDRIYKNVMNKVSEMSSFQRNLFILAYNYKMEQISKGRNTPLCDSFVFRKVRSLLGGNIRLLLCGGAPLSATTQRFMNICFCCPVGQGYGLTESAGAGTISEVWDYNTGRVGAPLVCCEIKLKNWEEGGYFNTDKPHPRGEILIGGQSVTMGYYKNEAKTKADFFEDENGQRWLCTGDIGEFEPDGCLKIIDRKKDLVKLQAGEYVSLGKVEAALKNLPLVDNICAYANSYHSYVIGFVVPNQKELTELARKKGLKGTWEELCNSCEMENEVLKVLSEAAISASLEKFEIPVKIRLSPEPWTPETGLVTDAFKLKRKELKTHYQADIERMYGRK
Sequence of UniProt P21333 (P21333 whole entry): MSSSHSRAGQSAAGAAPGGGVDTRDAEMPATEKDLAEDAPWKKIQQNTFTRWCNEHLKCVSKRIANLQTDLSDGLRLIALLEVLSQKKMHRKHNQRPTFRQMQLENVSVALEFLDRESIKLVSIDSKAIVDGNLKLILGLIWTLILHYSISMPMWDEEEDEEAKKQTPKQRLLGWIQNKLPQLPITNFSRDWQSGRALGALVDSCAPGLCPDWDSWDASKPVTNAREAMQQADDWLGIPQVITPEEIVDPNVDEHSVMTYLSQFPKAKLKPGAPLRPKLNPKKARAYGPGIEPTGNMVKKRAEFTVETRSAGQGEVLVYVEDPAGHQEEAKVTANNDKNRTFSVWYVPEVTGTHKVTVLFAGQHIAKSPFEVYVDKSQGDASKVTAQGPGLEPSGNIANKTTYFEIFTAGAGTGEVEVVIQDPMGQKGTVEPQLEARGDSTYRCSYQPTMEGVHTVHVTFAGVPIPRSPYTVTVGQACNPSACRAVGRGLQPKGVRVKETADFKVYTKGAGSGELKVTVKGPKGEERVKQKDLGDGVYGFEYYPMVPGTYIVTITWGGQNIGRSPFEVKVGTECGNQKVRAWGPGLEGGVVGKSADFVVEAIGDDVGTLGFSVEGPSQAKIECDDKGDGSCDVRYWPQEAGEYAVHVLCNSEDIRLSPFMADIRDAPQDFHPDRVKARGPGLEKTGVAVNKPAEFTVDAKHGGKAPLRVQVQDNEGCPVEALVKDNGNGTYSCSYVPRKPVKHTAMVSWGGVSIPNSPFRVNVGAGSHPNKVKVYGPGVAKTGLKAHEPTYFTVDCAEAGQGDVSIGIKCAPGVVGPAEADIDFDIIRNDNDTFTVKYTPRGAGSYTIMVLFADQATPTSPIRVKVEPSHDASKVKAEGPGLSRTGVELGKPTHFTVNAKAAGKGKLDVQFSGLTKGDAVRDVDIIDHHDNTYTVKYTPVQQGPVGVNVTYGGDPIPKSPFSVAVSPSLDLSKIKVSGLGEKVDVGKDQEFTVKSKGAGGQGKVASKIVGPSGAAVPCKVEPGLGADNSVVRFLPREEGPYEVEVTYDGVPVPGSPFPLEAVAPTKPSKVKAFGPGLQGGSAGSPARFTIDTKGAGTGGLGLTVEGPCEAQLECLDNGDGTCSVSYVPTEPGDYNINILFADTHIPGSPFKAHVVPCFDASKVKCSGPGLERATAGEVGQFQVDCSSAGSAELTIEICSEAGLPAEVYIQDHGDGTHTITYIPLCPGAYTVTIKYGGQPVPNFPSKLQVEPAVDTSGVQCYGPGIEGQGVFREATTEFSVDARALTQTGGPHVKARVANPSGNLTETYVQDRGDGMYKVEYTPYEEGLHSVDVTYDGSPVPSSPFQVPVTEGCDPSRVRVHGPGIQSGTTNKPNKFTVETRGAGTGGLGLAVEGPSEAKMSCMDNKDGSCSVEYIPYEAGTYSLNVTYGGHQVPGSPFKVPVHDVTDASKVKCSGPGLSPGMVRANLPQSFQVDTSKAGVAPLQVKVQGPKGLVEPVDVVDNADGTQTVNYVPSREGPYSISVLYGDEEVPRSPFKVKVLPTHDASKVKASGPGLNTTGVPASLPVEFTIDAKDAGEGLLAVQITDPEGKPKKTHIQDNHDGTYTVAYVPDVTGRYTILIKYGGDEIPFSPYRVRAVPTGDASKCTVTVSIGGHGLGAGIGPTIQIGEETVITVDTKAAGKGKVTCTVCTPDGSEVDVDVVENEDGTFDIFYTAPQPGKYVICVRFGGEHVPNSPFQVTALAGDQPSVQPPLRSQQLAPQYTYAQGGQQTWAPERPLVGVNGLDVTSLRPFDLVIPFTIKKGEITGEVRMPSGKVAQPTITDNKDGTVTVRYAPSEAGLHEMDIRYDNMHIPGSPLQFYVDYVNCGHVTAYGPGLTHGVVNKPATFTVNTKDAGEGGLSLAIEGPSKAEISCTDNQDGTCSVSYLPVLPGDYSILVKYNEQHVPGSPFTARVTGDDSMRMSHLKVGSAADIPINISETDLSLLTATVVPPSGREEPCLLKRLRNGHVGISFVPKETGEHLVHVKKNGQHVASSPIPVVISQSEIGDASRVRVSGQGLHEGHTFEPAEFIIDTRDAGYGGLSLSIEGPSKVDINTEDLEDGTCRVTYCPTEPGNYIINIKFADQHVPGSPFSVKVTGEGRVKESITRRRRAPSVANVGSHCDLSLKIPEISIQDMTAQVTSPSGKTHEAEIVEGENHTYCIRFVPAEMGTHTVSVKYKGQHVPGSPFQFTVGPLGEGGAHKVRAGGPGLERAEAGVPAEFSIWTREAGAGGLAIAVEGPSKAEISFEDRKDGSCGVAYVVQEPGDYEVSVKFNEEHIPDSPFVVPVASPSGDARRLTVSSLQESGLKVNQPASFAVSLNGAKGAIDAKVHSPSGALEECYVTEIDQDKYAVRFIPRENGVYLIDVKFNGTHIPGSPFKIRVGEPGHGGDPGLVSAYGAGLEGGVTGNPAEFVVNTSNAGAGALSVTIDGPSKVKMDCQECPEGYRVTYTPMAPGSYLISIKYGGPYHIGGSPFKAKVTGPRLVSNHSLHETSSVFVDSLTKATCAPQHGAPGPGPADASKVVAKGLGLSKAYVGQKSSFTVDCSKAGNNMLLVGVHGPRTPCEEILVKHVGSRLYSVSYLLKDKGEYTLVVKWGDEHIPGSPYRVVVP
Sequence of UniProt O75390 (O75390 whole entry): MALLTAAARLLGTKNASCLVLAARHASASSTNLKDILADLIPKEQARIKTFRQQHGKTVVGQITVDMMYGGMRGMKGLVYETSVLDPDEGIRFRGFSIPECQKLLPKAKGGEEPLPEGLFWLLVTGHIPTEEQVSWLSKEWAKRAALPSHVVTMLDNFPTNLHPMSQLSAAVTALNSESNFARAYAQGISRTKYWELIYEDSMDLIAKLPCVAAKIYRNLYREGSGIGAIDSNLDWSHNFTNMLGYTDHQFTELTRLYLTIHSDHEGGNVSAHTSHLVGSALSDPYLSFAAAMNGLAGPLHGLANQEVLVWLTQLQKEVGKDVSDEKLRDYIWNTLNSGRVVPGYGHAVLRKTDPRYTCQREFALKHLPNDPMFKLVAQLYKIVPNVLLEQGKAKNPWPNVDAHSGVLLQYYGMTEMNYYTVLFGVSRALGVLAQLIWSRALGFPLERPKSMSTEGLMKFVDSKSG
Sequence of UniProt O14828 (O14828 whole entry): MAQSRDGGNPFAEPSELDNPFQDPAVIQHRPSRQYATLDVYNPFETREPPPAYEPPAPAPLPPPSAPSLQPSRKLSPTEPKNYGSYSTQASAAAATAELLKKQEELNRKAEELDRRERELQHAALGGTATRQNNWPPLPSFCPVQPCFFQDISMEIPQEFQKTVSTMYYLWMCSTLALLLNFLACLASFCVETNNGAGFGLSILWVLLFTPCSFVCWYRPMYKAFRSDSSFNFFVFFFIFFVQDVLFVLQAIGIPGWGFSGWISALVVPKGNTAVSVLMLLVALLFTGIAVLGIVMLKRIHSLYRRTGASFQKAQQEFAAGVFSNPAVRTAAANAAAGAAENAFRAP
Sequence of UniProt Q9UBI6 (Q9UBI6 whole entry): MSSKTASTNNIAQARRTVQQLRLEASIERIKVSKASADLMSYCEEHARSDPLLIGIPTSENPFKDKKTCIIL

Compound in this assay: C#CCNC(=O)CCSSCCC(=O)NCCc1ccc(C=O)c(C=O)c1
The assay is described as follows: lysine labeling ratio R10:1 (500 µM / 50 µM probe), SILAC-ABPP in living cells; higher = lower intrinsic lysine reactivity toward the probe, active = 2 or less. To be noted: HeLa; probe concentrations 500 vs 50 µM. As for the experimental part: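 Living HeLa cells (SILAC light/heavy) in PBS at room temperature were labeled with 50 µM versus 500 µM of the lysine-reactive, reductant-cleavable probe OPA-S-S-alkyne (SILAC labeling time not stated). Probe-modified peptides were CuAAC-biotinylated, captured on neutravidin and eluted with DTT/IAA, then quantified by LC-MS/MS. R = median peptide ratio per lysine (500/50 µM), combined over 3 forward and 3 reverse SILAC replicates. Ratios are capped at 20; R < 2 = hyper-reactive.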
As for “EGFR (lysine site: K538) (UniProt P00533)”, the “lysine labeling ratio R10:1” value is 5.46.
For “ALCAM (lysine site: K60) (UniProt Q13740)” the value was 2.97; for “AGRN (lysine site: K1708) (UniProt O00468)”, 2.99; for “NEGR1 (lysine site: K84) (UniProt Q7Z3B1)”, 1.36 (active).
For “ITGAV (lysine site: K718) (UniProt P06756)” the value was 2.95; for “L1CAM (lysine site: K230) (UniProt P32004)”, 5.86.
Next, CS (lysine site: K76) (UniProt O75390): 5.03; “EEF2 (lysine site: K42) (UniProt P13639)”: 1.82 (active); “SPTBN1 (lysine site: K1249) (UniProt Q01082)”: 4.92.
With “FASN (lysine site: K436) (UniProt P49327)”, the “lysine labeling ratio R10:1” value was 5.67.
Regarding “PLXNA1 (lysine site: K1084) (UniProt Q9UIW2)”, the “lysine labeling ratio R10:1” value was 2.49.
For UniProt P62249 (lysine site: K4) the value was 5.53; for UniProt Q14696 (lysine site: K222), 3.35; for UniProt Q15149 (lysine site: K2350), 4.82.
On to “ARPC2 (lysine site: K186) (UniProt O15144)”, for which the “lysine labeling ratio R10:1” value is 1.46 (active).
Next, UniProt P62316 (lysine site: K18): 2.06.
Take “CD151 (lysine site: K132) (UniProt P48509)”: the “lysine labeling ratio R10:1” value is 2.31.
UniProt P08240 (lysine site: K220): the “lysine labeling ratio R10:1” value was 2.1.
With “GNG12 (lysine site: K34) (UniProt Q9UBI6)”, the “lysine labeling ratio R10:1” value was 2.84.
For “HSPA5 (lysine site: K185) (UniProt P11021)” the value was 3.68.
Take “CCT2 (lysine site: K250) (UniProt P78371)”: the “lysine labeling ratio R10:1” value is 1.5 (active).
Next, “FLNA (lysine site: K2607) (UniProt P21333)”: 6.14; “HSP90B1 (lysine site: K547) (UniProt P14625)”: 3.04; “ITGA6 (lysine site: K310) (UniProt P23229)”: 1.72 (active).
With “ACSL3 (lysine site: K706) (UniProt O95573)”, the “lysine labeling ratio R10:1” value was 3.43.
For “ALCAM (lysine site: K75) (UniProt Q13740)” the value was 9.89.
Next, “SLC3A2 (lysine site: K300) (UniProt P08195)”: 6.33; “LGALS1 (lysine site: K108) (UniProt P09382)”: 1.62 (active); UniProt P55072 (lysine site: K696): 1.22 (active).
Take “NUCB1 (lysine site: K302) (UniProt Q02818)”: the “lysine labeling ratio R10:1” value was 2.22.
For UniProt Q96TA1 (lysine site: K479) the value was 2.71.
Turning to “EBP (lysine site: K106) (UniProt Q15125)”, the “lysine labeling ratio R10:1” value is 4.19.
For UniProt P60842 (lysine site: K54) the value was 1.77 (active); for “KRT18 (lysine site: K417) (UniProt P05783)”, 10.9; for “SMC2 (lysine site: K963) (UniProt O95347)”, 2.26.
Next, “FAT1 (lysine site: K2562) (UniProt Q14517)”: 1.58 (active); “SCAMP3 (lysine site: K102) (UniProt O14828)”: 1.06 (active); “SEMA4D (lysine site: K104) (UniProt Q92854)”: 0.575 (active).
On to “RPS19 (lysine site: K7) (UniProt P39019)”, for which the “lysine labeling ratio R10:1” value is 4.55.
On to UniProt O60245 (lysine site: K875), for which the “lysine labeling ratio R10:1” value was 1.6 (active).
